GALR2 agonist = agonists of human galanin receptor 2 (GALR2). activation, % (concentration not given with the values). GALR2-expressing cells, agonist activation read-out. 0.48% of 140,000 active. O43603; in the data active means activation above about 5%, passing the limit was not always enough;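 further: 0% = vehicle buffer wells and 100% = reference agonist at full effect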
Target sequence (O43603 whole entry, looked up): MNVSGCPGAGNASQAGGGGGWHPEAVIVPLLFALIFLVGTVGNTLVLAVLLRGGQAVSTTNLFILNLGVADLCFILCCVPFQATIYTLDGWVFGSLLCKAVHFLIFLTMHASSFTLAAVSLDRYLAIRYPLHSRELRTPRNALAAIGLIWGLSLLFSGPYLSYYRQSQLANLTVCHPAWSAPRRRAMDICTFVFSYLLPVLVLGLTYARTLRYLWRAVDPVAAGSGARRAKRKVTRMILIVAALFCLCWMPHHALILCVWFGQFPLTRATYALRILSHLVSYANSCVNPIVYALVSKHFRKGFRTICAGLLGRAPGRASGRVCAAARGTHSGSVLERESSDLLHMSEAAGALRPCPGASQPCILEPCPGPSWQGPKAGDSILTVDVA
S1P2 agonist = agonists of human S1P2 receptor. S1P2-expressing cell line, agonist reporter read-out. activation, % at 4.5 µM. 0.46% of 97,000 active; in the data active means activation above about 16%;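 further: 0% = vehicle low control and 100% = maximal reference agonist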
GALR2 blocker = GALR2 (human) receptor antagonism. O43603. inhibition, % at 4 µM. 0.39% of 140,000 active. GALR2-expressing cells, antagonist mode; in the data active means inhibition above about 27%;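 further: cells stimulated with galanin 1-16 at roughly its EC80; 0% = agonist challenge control and 100% = basal control without agonist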
hDAT+cocaine = modulates human dopamine transporter uptake under cocaine; LLC-PK1 hDAT cells, [14C]-dopamine uptake with cocaine IC80; actives deviate in either direction; B-score at 10 µM; 1.3% of 110,000 active; AID 449768;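 active means Z score or B-score, a plate-position-corrected score, falls beyond the plate's 99.7% confidence bounds, in either direction; inactive means both scores lie inside the 99.7% bounds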;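 further: scored against the spread of the other compound wells on the same plate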
S1P2 antag = blocks the human S1P2 receptor | O95136 | cell-based S1P2 antagonist assay, inhibition at 5 uM | inhibition, % at 5 µM | 0.21% of 97,000 active; in the data active means inhibition above about 45%;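 further: CRE beta-lactamase reporter cells expressing human S1P2 stimulated with S1P; 0% = agonist at EC80 alone and 100% = agonist plus reference antagonist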
GALR2 agon conf = GALR2 (human) agonism confirmed. shares compounds with GALR2 agonist. GALR2-expressing cells, agonist activation. activation, % at 5.6 µM. 10% of 460 active. AID 864; in the data active means activation above about 8.4%;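 further: 0% = buffer-only vehicle wells and 100% = full reference agonist response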
BLA act counter = counter-screen for GALR2 agonists: beta-lactamase reporter activators | shares compounds with GALR2 agonist | 10% of 460 active | activation, % at 5.6 µM | CHO NFAT-bla reporter, beta-lactamase FRET activation | AID 865;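 active means activation above the screen-wide mean activation plus 3 SD, cut at about 8% in these data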;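 further: 0% = DMSO with PBS wells and 100% = thapsigargin positive control wells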
Starred values were filed as active, the others as inactive; · = no result given. Only some compounds are listed: those with a hit (about 2.1% of all), similar ones and a draw of the others.

SMILES	GALR2 agonist	S1P2 agonist	GALR2 blocker	hDAT+cocaine	S1P2 antag	GALR2 agon conf	BLA act counter
CC(C)Cn1c(/C=C/c2ccco2)nc2ccccc21	0	·	4	·	·	·	·
O=C(CCc1ccccc1)NNC(=S)NC(=O)c1ccccc1	-2	-9	-1	0.32	-1	·	·
Cc1cc(C(=O)CSc2nnnn2C)c(C)n1-c1ccc2c(c1)OCCO2	0	-4	-8	-0.23	9	·	·
COC(=O)C1=CNC=C(C(=O)OC)C1c1ccccc1Cl	9	7	1	-0.79	1	1	3
CCOC(=O)Cc1csc(NC(=O)CSc2ncnc3c2cnn3-c2ccc(OC)cc2)n1	12*	-5	2	0.0045	-1	0	-2
O=C(CSc1nnc(C2CC2)n1Cc1ccccc1)c1ccc(S(=O)(=O)N2CCOCC2)cc1	-2	-7	5	-0.17	-5	·	·
O=C(CC12CC3CC(CC(C3)C1)C2)Nc1cccc2ncccc12	23*	-3	-8	0.69	-7	0	-1
CCOc1ccc(Nc2nc(Cc3nnc(SCC(=O)c4ccc(C)c(C)c4)o3)cs2)cc1	19*	-4	5	-0.34	5	-1	0
CN=C(Nc1ccccc1)SC1CC(=O)N(c2ccc(C(=O)OC)cc2)C1=O (configuration not stated)	-1	-8	0	-0.32	-3	·	·
C=C(C)CSc1nc2c(c(=O)[nH]c(=O)n2C)n1CCC(C)C	-2	-3	-1	0.31	-49	·	·
CC(=O)c1c(C)[nH]c(C(=O)OCC(=O)Nc2cc(Cl)ccc2[N+](=O)[O-])c1C	-1	·	25	·	·	·	·
CN(C(=O)CSc1nc(N)nn1-c1ccccc1)c1ccccc1	-2	-5	-5	2.1	6	·	·
Fc1c(F)c(C(F)(F)F)c(F)c(F)c1N/N=C\c1cccs1	31*	0	1	-0.26	5	7	6
COc1ccc(-c2cc(-c3ccccc3)c(C#N)c(S(C)=O)n2)cc1 (configuration not stated)	27*	10	9	0.31	7	7	17*
O=S(=O)(c1cccc(C(F)(F)F)c1)N1CCN(c2ccccc2)CC1	12*	-3	-9	-0.041	1	-1	-3
COc1cc(NC(=O)C2CCN(S(=O)(=O)c3cnc[nH]3)CC2)cc(OC)c1OC	1	-3	-9	-0.91	-13	·	·
CC1CCN(c2ccc(/C=N/n3nnnc3N)cc2[N+](=O)[O-])CC1	-2	6	-8	-0.012	-4	·	·
CCC(=O)N1CCc2cc(S(=O)(=O)NC(C(=O)NC3CCCc4ccccc43)C(C)C)ccc21 (configuration not stated)	0	·	0	·	·	·	·
Oc1cccc(C(=S)N2CCN(Cc3ccccc3)CC2)c1	-1	56*	0	-0.24	12	·	·
Cc1cc(=O)oc2c3c4c(cc12)OCCN4CCC3	15*	5	18	0.47	-9	1	3
Cc1ccc(NC(=O)c2sc(Cl)nc2-c2ccccc2)cc1C	-2	-6	7	0.68	-18	·	·
Cc1cc(C(=O)N/N=C/c2cc(Cl)cc([N+](=O)[O-])c2O)c2ccccc2n1	-2	·	-13	·	·	·	·
O=C(CNCCCO)Nc1cc(C(F)(F)F)cc(NC(=O)CNCCCO)c1Cl	0	·	3	·	·	·	·
COc1ccc(-c2nc(CSCC(=O)N3CCC(C(N)=O)CC3)c(C)o2)cc1OC	-2	-6	-3	0.5	-10	·	·
CCOC(=O)C1=C(C)N=C2SC(C(=O)OC)=CC(=O)N2C1c1ccc(F)cc1 (configuration not stated)	9	-9	7	-0.21	8	-1	-1
SMILES	GALR2 agonist	S1P2 agonist	GALR2 blocker	hDAT+cocaine	S1P2 antag	GALR2 agon conf	BLA act counter
Cc1cc(N)ccc1-n1c(C)ccc1C	-2	·	2	-0.36	·	·	·
CCCCN1C(=O)C(O)=C(C(C)=O)C1c1ccccc1 (configuration not stated)	172*	-5	-13	-0.51	3	-1	-3
CC(=O)Nc1ccc2[nH]c(C)c(CC=C(Cl)Cl)c(=O)c2c1	14*	-2	7	1	-17	-1	-4
Cc1ccc(NC(=O)Cn2c(/C=C/c3ccccc3)nc3ccccc32)cc1C	8	-5	3	0.59	-5	6	7
COc1ccc(OCCN2C(=O)NC3(CCc4ccccc4C3)C2=O)cc1 (configuration not stated)	-1	·	5	·	·	·	·
COCCN1C=C(C(=O)OC)C(c2ccccc2C(F)(F)F)C(C(=O)OC)=C1	18*	11	-2	-0.69	-15	2	6
COC(=O)COc1ccc(Oc2nc(SC)nc(N(C)C)n2)nn1	-1	-5	0	0.63	12	·	·
O=C(Nc1cccc2ncccc12)C12CC3CC(CC(C3)C1)C2	0	-4	-14	-0.37	-9	·	·
Cc1ccc(S(=O)(=O)Nc2cccc3cccnc23)cc1	0	-4	8	-0.11	-14	·	·
COc1ccc(Oc2ncnc3c2oc2ccc(Br)cc23)cc1	·	·	·	-7.4*	·	·	·
CCOc1cccc(-c2nn(-c3ccccc3)cc2/C=C(/C#N)C(=O)NCCCn2ccnc2)c1	46*	·	8	·	·	35*	82*
N#Cc1c(-c2ccccc2)cc(-c2ccco2)c(C#N)c1N	10	11	-6	·	-35	8	11*
Cc1ccc(NC2=C(Cl)C(=O)OC2OC(=O)c2ccco2)cc1 (configuration not stated)	35*	-3	8	-0.31	-5	-1	-1
COc1ccccc1NC(=O)CC1C(=O)Nc2c1c(=O)n(C)c(=O)n2C (configuration not stated)	-2	-3	13	-0.072	-8	·	·
O=C(c1cc(C2CC2)on1)N1CCN(c2ccc(F)cc2)CC1	-1	-2	4	0.37	-12	·	·
CCOc1cc2c(C#N)c(N3CCCCC3)nc(N)c2c(N)n1	-2	-5	-4	-1.5	-9	·	·
O=C(CSc1ccc2nnc(-c3cccc(F)c3)n2n1)N1CCCc2ccccc21	9.1*	·	2	·	·	9.7*	8
Cc1ccc(C2CC(c3ccc(C)cc3)n3nc(N)nc3N2)cc1 (configuration not stated)	-1	-7	15	0.81	18	·	·
NS(=O)(=O)c1ccc(N2N=C(c3ccccc3)CC2c2ccc(F)cc2)cc1 (configuration not stated)	20*	5	-10	-0.051	-6	5	11*
CCOc1cccc(NC(=O)Cc2cccs2)c1	0	·	-7	0.65	·	·	·
COc1ccc(C2CC(c3ccccc3)=NN2c2ccc(/C=N/NC(=O)c3ccncc3)cc2)cc1 (configuration not stated)	17*	8	24	0.19	22	2	1
C#CCNc1cc(C)nc2ncnn12	13*	-2	1	·	13	-1	-2

From PubChem
